High-throughput results from PubChem BioAssay.
Compounds with a hit are over-represented: about 1.1% of the library has one in this group of screens.
HDAC3 inhib = blocks human histone deacetylase 3. actives 0.15% (n = 320,000). AID 2718. O15379. recombinant HDAC3, fluorogenic peptide/trypsin coupled, fluorescence. inhibition, % at 8.3 µM; in the data active = inhibition above about 26%, passing the limit was not always enough; inconclusive = no clear call, values can overlap the other calls
IDE act = boosts human insulin-degrading enzyme activity in HEK cells | P14735 | AID 493087 | actives 0.073% (n = 340,000) | FAbeta-B cleavage, fluorescence polarization; 0% vehicle, 100% cell-free pure enzyme wells | activation, % at 5.96 µM;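 active = activation above the mean of all tested compounds plus 3 SD, set per screening campaign, cut at about 17% in these data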
IDE cell inh = inhibits human insulin-degrading enzyme in HEK cells. FAbetaB cleavage, fluorescence polarization. inhibition, % at 5.59 µM. actives 0.41% (n = 320,000);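 active = percent inhibition above the average of all tested compounds plus 3 SD, set per screening campaign, cut at about 16% in these data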;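 also: IDE supplied by intact live HEK cells; FP after avidin binding of uncleaved biotin substrate so inhibition keeps polarization high; 0% = DMSO wells and 100% = 60 µM reference IDE inhibitor Ii1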
LANA-H2B inh = blocks KSHV LANA binding to histone H2A/H2B. cell-free LANA-H2A/H2B peptide, fluorescence polarization. Q9QR71. inhibition, % (concentration not given with the values). AID 2629. actives 0.6% (n = 320,000); in the data active = inhibition mostly above about 10%, no sharp cut-off; inactive = mostly below about 6.7%
The depositor's hits bear a star; ? = inconclusive; / = no result given; + = active, no number; ! = repeats disagree.

SMILES	HDAC3 inhib	IDE act	IDE cell inh	LANA-H2B inh
O=C(OC(c1ccc(NS(=O)(=O)c2ccccc2)cc1)(C(F)(F)F)C(F)(F)F)c1ccccc1	34*	-2	2	-2
COc1cc(Cl)ccc1OCc1cc(C(=O)NC2CCc3ccccc32)no1 (stereo not drawn)	6	0	-1	29*
CCCC(=O)n1nc(-c2ccccc2)nc1SC	32*	1	-6	3
COc1ccccc1N1CCN(C(=O)c2cc3cc(C)ccc3[nH]2)CC1	5	0	4	15*
C#CCOCCOCCOCCNc1nc(N2CCN(C(=O)CCCCCCCCCCNC(=O)Cn3cc(C[C@@H](C)O)nn3)CC2)nc(N2CCN(C(=O)CCCCCCCCCCNC(=O)Cn3cc(C[C@@H](C)O)nn3)CC2)n1	-5	-2	-3	2
CCN(CC)c1ccc(/C=C(\C#N)C(N)=O)cc1	/	-2	/	/
COc1ccc(C2C=C(c3ccc(Cl)cc3)Nc3nc(NC(C)=O)nn32)cc1 (stereo not drawn)	4	/	20*	2
CC(C)CC(=O)N1CCN(c2ccc(NC(=O)c3ccco3)cc2)CC1	?	2	0	-5
CC1CC(OC(=O)C(O)c2ccccc2)CC(C)(C)N1C (stereo not drawn)	0	-2	2	17*
CC(C)C[C@@H](CN)NC(=O)c1nc[nH]c1C(=O)N[C@@H](CC(=O)O)C(=O)CNC[C@H](C)NC(=O)c1nc[nH]c1C(=O)N[C@@H](CC(=O)O)C(=O)O	/	0	/	/
CCCCOC(=O)COc1ccc(Cl)cc1Cl	-6	-1	3	14*
CC(=O)c1c(C)nn(C(=O)c2cccs2)c1C	41*	7	5	2
COc1cccc(C(C)NC(=O)c2c(F)cccc2Cl)c1 (stereo not drawn)	6	-8	6	1
O=C(COc1ccc2c(c1)OCO2)Nc1cccc(F)c1	4	2	7	11
CCOC(=O)Cc1nnc(NC(=O)CSc2nnc3c(n2)[nH]c2ccccc23)s1	65*	-5	-3	-5
Cc1cccc(Oc2ccccc2NC(=O)C2=COCCO2)c1	5	5	-2	+
COC(=O)c1cc(NC(=O)CN(c2ccc(OC)cc2)S(=O)(=O)c2ccc(F)cc2)ccc1Cl	/	0	/	/
CC(C)(C)N/N=C/c1c(O)n(-c2ccc(Cl)cn2)c(=O)c2ccccc12	-9	-1	-1	0
CC(NC(=O)C(=O)NN=C1CCCCCC1)c1ccccc1 (stereo not drawn)	4	2	1	-6
Cc1cccn2c(CN(C)C3CCOC3)c(C(=O)N3CCCCC3)nc12 (stereo not drawn)	-4	7	1	-3
Cc1cccc(N2CCN(CC(=O)NCc3ccccc3)CC2)c1C	7	5	4	1
C=CCn1c(O)c(C2=c3ccccc3=NC2=O)sc1=Nc1ccc(O)cc1	1	19*	-7	-4
COc1ccc(OC(=O)N2CCOCC2)cc1	0	2	0	4
COc1cc(O)ccc1C=O	/	3	-4	-5
O=Cc1ccc(N2CCCC2)o1	4	5	-5	2
SMILES	HDAC3 inhib	IDE act	IDE cell inh	LANA-H2B inh
COCCN=C1N[C@@H](c2cccc(C(F)(F)F)c2)C(C(=O)OC)=C(C)N1Cc1ccccc1	-15	2	7	7
CC(C)CC(NC(=O)C(NC(=O)OC(C)(C)C)C(C)C)C(=O)NC(CCC(=O)OCc1ccccc1)C(N)=O (stereo not drawn)	2	1	-1	21*!
Cc1cc(C)cc(N2C(=O)CC(Sc3ncn[nH]3)C2=O)c1 (stereo not drawn)	29*	0	-1	-4
CC(C)(C)OC(=O)NCCCCCNC(=O)c1[nH]cnc1C(=O)N[C@@H](Cc1ccccc1)C(=O)OC(C)(C)C	28*	8	7	-5
COc1cc(CNCc2ccc(OC)c(OC)c2OC)cc(OC)c1	-5	11	-1	37*
COc1cc(/C=C2\SC(=Nc3cccnc3)NC2=O)cc(OC)c1OC	-1	/	12	27*
O=C(CSc1ncnc2scc(-c3ccc(F)cc3)c12)c1ccc2c(c1)OCCO2	81*	1	0	0
O=C(COC(=O)c1nc(Cl)ccc1Cl)NNC(=O)c1cccs1	3	2	4	-9
COc1ccccc1NC(=O)c1cnc(SCC(=O)NCC2CCCO2)n(C)c1=O (stereo not drawn)	9	-3	-1	-8
O=C1c2ccccc2C(=O)N1CCC#Cc1ccc2cc(CCO)oc(=O)c2c1	0	-1	1	2
S=c1[nH]nc(-c2ccc3ccccc3n2)n1Cc1ccccc1	3	2	-4	-1
COc1ccc(CN2CCN(CCc3ccccc3)C(CCO)C2)cc1Cn1cncn1 (stereo not drawn)	1	3	1	0
CCN1CCN(c2c(/C=C3\SC(=S)N(Cc4ccco4)C3=O)c(C)c(C#N)c(=O)n2C)CC1	7	-62	66*	-7
O=C(Nc1ccccc1Cl)OC1CCCCC1	3	4	2	9
Cn1c(=O)[nH]c(=O)c2c1[nH]c(=S)n2CCCc1ccccc1	/	-16	/	/
Cc1cccc(C)c1N=Nc1c(C)cc(O)cc1C	13	8	-2	0
Cc1ccccc1C(=O)Nc1ccc2c(C#N)c3nc4ccccc4nc3n2c1	0	-6	3	28*
FC(F)(F)Oc1ccc(NC(=S)Nc2ccc(OC(F)(F)F)cc2)cc1	9	-3	4	0
CCCOC(=O)NC(CC)COC(=O)Nc1cc(C)ccc1C (stereo not drawn)	6	-1	4	46*
Cc1ccc2c(CC(=O)Nc3cccc(S(=O)(=O)N4CCOCC4)c3)coc2c1	-5	-3	8	0
COc1ccc(OC)c(-n2c(Cn3c(-c4ccccn4)nc4ccccc43)n[nH]c2=S)c1	9	-1	6	14*
Cc1ccc(S(=O)(=O)Nc2ccc(C(OC(=O)c3ccccc3[N+](=O)[O-])(C(F)(F)F)C(F)(F)F)cc2)cc1	31*	3	-4	1
COc1cc(OC)cc(C(=O)Nc2nnc(SCC(=O)NCc3ccco3)s2)c1	6	2	-13	39*
O=C(CC1SC(N2CCCCC2)=NC1=O)Nc1cccc(C(=O)Nc2ncccc2O)c1 (stereo not drawn)	65*	1	-5	3
COC(=O)c1c(NC(=O)C(=O)N2CCOCC2)sc2c1CCC2	-2	4	-3	13*
SMILES	HDAC3 inhib	IDE act	IDE cell inh	LANA-H2B inh
NC(=O)c1ccc[n+]([C@H]2O[C@@H](COP(=O)([O-])OP(=O)(O)OC[C@H]3O[C@@H](n4cnc5c(N)ncnc54)[C@H](O)[C@@H]3O)[C@H](O)[C@@H]2O)c1	0	5	9	-3
Cc1cc(C)c2cc(CN(Cc3ccco3)C(=S)NCC3CCCO3)c(=O)[nH]c2c1 (stereo not drawn)	-4	0	11	20*
Cc1ccc(C(=O)N=c2sccn2C)o1	12	-4	-1	1
COCCN(CC1CCCN(C2Cc3ccccc3C2)C1)C(=O)c1cccc(C)c1 (stereo not drawn)	-1	7	1	-1
COc1ccc(C(=O)Nc2ccnn2C2CCN(CC3CC=CCC3)CC2)cc1 (stereo not drawn)	-1	2	/	16*
CCCOc1ccc(/C=N/NC(=O)CSc2ccccn2)cc1OC	-2	6	3	12*
COc1cc(OC)c(-c2c3cc(O)c(=O)cc-3oc3cc(O)c(O)cc23)cc1OC	3	41*	-55	-175
CCc1cccc(Nc2cnn(C34C[C@@H]5C[C@@H](CC(CC(=O)O)(C5)C3)C4)c(=O)c2Cl)c1	5	-22	21*	-2
O=C(O)c1cccc(Cn2c(Cl)c(/C=N/NC(=O)c3ccccc3O)sc2=O)c1	10	1	8	15*
